Data on 40 compounds can be found in PubChem BioAssay (NCATS).

Structures are written as SMILES. “And” between values parts separate entries of the source, which are not always exact repeats. Identical values can stand only once. Inconclusive results are not listed. A call without a number means that no potency is given here. Where a structure was tested more than once in an assay, its records may differ in their call. The source made the active and inactive calls. The call rests on the fitted dose curve; in most records, active means well fitted inhibition curve with a large enough effect; inconclusive means small, poorly fitted or top-dose-only effect; inactive means flat fitted curve, though single readings scatter.
Potency means the concentration at half of the fitted maximal effect.

This experiment deals with MCC-26. Kind of experiment: qHTS assay to identify novel small-molecules to repurpose for Merkel cell carcinoma treatment (AID 1296009). Further: nearly all actives have a fitted effect of over 60% in size. To be noted: MCC and control cell lines, CellTiter-Glo viability, 72 h; series mostly up to 46 µM; activity change, negative = cytotoxicity: at the top concentration. An excerpt:
MCC is a rare and aggressive neuroendocrine skin cancer with limited treatment options. Approximately 80% of MCCs have the Merkel cell polyomavirus (MCPyV) DNA integrated into the host genome (virus-positive: VP-MCC) and viral oncogenes drive oncogenesis. The remaining MCCs are virus-negative (VN-MCC) and are caused by UV mutagenesis. To identify novel treatments for VP-MCC and/or VN-MCC we screened three VP-MCC cell lines (WAGA, MKL-1, MKL-2), three VN-MCC cell lines (MCC-13, MCC-26, UISO), and four immortalized, non-transformed control cell lines (HaCaT, HEK293T, CRL7250, NIH-3T3) against ~2,400 compounds in the NCGC Pharmaceutical Collection (NPC) and ~1,900 compounds in the Mechanism Interrogation PlatE (MiPE). Using cell viability as a readout (CellTiter-Glo assay) we found both overlapping and distinct drugs that can be repurposed for the treatment of VP-MCC and VN-MCC.
A high-throughput screen was conducted in 1536-well white flat bottom plates (Corning) on a Kalypsys robotic system. Cell lines WAGA, MKL-1, MKL-2, MCC-13, MCC-26, UISO, HaCaT, HEK293T, CRL7250, and NIH-3T3 were screened against 2 small molecule annotated drug libraries NPC and MIPE in dose response (8 and 11 pt. respectively) measuring cell viability after 72 hours of incubation. […] A 1,536 pintool (Kalypsys) was used to transfer 23 nL of compound in DMSO to the 1,536-well assay plates. After 72 hr incubation at 37 degree celsius, 2.5 uL of CellTiter-Glo (Promega) was dispensed into each well using a BiorapTR. Plates were incubated at room temperature for 10 min, transferred to a ViewLux (PerkinElmer) and the luminescence was recorded using an exposure time of 2 seconds. Relative luminescence units (RLUs) were normalized to in-plate controls (no cells as a positive (cytotoxicity) control, DMSO as negative control) and the normalized data was processed using NCATS in-house software.
On the technique in general: In qHTS, concentration-response curves come from the screen itself.
With `CCOC(=O)[C@H](CCc1ccccc1)N[C@H]1CS[C@H](c2cccs2)CN(CC(=O)O)C1=O`, the Potency result was “inactive”.
As for `COc1cccc(N(C)C(=S)Oc2ccc3c(c2)CCCC3)n1`, the Potency entry is “inactive”.
Still for that read-out and setting: to `CCOC(=O)c1ccc(C#Cc2ccc3c(c2)C(C)(C)CCS3)nc1` belongs “inactive”; to `NCCCC(O)(P(=O)(O)O)P(=O)(O)O`, “inactive”; to `Nc1nc(=S)c2[nH]cnc2[nH]1`, 20.9 µM (active).
Still for that read-out and setting: to `CC(C)C[C@H](NC(=O)[C@H](CCc1ccccc1)NC(=O)CN1CCOCC1)C(=O)N[C@@H](Cc1ccccc1)C(=O)N[C@@H](CC(C)C)C(=O)[C@@]1(C)CO1` belongs 0.105 µM (active); to `Cc1oc(=O)oc1CN1CCN(c2cc3c(cc2F)c(=O)c(C(=O)O)c2n3C(C)S2)CC1` (stereo not given), “inactive”.
`CCCN[C@H]1CCc2nc(N)sc2C1`: the Potency result was “inactive”.
The same measure, in the same setting: to `CC(C)(C)NC(=O)[C@H]1CC[C@H]2[C@@H]3CC[C@H]4NC(=O)C=C[C@]4(C)[C@H]3CC[C@]12C` belongs “inactive”.
For `CNS(=O)(=O)CCc1ccc2[nH]cc(C3CCN(C)CC3)c2c1`, the Potency entry was “inactive”.
For the compound `O=C(O)C1CCCN(CCC=C(c2ccccc2)c2ccccc2)C1` (stereo not given), the “activity change, negative = cytotoxicity” value was -4.05% (inactive).
In the case of `COc1nc(N)nc2c1ncn2[C@@H]1O[C@H](CO)[C@@H](O)[C@@H]1O`, the Potency entry is “inactive”.
On to `CCC(=O)O[C@]1(C(=O)SCF)[C@H](C)C[C@H]2[C@@H]3C[C@H](F)C4=CC(=O)C=C[C@]4(C)[C@@]3(F)[C@@H](O)C[C@@]21C`, for which the Potency result was “inactive”.
Still for that read-out and setting: to `COc1ccc2c(c1)c(CC(=O)OCC(=O)O)c(C)n2C(=O)c1ccc(Cl)cc1` belongs “inactive”; to `CCn1cc(C(=O)O)c(=O)c2cc(F)c(N3CCN(C)CC3)cc21`, “inactive”.
`CCN(C)C(=O)Oc1cccc([C@H](C)N(C)C)c1`: the Potency entry was “inactive”.
On to `COc1cnc(NS(=O)(=O)c2ccc(N)cc2)nc1`, for which the Potency result was “inactive”.
The same measure, in the same setting: to `C1CCC(C(CC2CCCCN2)C2CCCCC2)CC1` (stereo not given) belongs 21.1 µM (active) and inactive; to `CN(C)CCc1c[nH]c2ccc(CS(=O)(=O)N3CCCC3)cc12`, “inactive”.
Consider `O=NN(CCCl)C(=O)NC1CCCCC1`, for which the Potency result was “inactive”.
Same read-out and setting: to `C[C@@H]1CN(c2c(F)c(N)c3c(=O)c(C(=O)O)cn(C4CC4)c3c2F)C[C@H](C)N1` belongs “inactive”.
On the same count and under the same terms, to `CN(CCOc1ccc(CC2SC(=O)NC2=O)cc1)c1ccccn1` (stereo not given) belongs “inactive”; to `CCC(=O)O[C@]1(C(=O)CCl)[C@@H](C)C[C@H]2[C@@H]3CCC4=CC(=O)C=C[C@]4(C)[C@@]3(F)[C@@H](O)C[C@@]21C`, “inactive”; to `Cn1nnc2c(C(N)=O)ncn2c1=O`, “inactive”.
Still for that read-out and setting: to `CNC(=O)c1cc(Oc2ccc(NC(=O)Nc3ccc(Cl)c(C(F)(F)F)c3)cc2)ccn1` belongs “inactive”.
In the case of `CN(Cc1cc(Br)cc(Br)c1N)C1CCCCC1`, the Potency entry was “inactive”.
The same measure, in the same setting: to `CC(C)C1CCC(C(=O)N[C@H](Cc2ccccc2)C(=O)O)CC1` (stereo not given in full) belongs “inactive”.
On to `Cn1c(=O)c2c(ncn2CC(O)CO)n(C)c1=O` (stereo not given), for which the Potency result was “inactive”.
As to `CC(C)(C#N)c1cc(Cn2cncn2)cc(C(C)(C)C#N)c1`, the “activity change, negative = cytotoxicity” value is 5.73% (inactive).
`O=C(O)c1cc(=O)[nH]c(=O)[nH]1`: the Potency entry is “inactive”.
On the same count and under the same terms, to `C#CCN[C@@H]1CCc2ccccc21` belongs “inactive”; to `Nc1nc(F)nc2c1ncn2[C@@H]1O[C@H](CO)[C@@H](O)[C@@H]1O`, “inactive and 2.09 µM (active)”.
`NC(=O)c1cccc(N)c1`: the “activity change, negative = cytotoxicity” value is 3.58% (inactive).
On to `CCCOc1ccc(C(=O)OCCN(CC)CC)cc1N`, for which the Potency entry is “inactive”.
Same read-out and setting: to `COc1c(N2CCNC(C)C2)c(F)cc2c(=O)c(C(=O)O)cn(C3CC3)c12` (stereo not given) belongs “inactive”.
For `NC1(c2ccc(-c3nc4ccn5c(=O)[nH]nc5c4cc3-c3ccccc3)cc2)CCC1`, the Potency entry is “inactive”.
Consider `Cc1ccnc2c1NC(=O)c1cccnc1N2C1CC1`, for which the Potency result was “inactive”.
As for `CC[C@H](NC(C)C)[C@H](O)c1ccc(O)c2[nH]c(=O)ccc12`, the Potency result is “inactive”.
As for `O=C(NCC1CN(c2ccc(N3CCOCC3=O)cc2)C(=O)O1)c1ccc(Cl)s1` (stereo not given), the Potency result was “inactive”.
The same measure, in the same setting: to `CCn1cc(C(=O)O)c(=O)c2cc(F)c(N3CCNCC3)nc21` belongs “inactive”.
